Data reported in PubChem BioAssay (NCI).
This is part of a sample that, as a whole, favours compounds with a hit. Of some 83,000 tested, about 20% had one in any assay.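 96-well plates, one dose, 48 hours. Percent growth reported; active if below 10.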 Active and inactive are the calls of the source.

Experiments:
Experiment in all cases: NCI-60 one-dose screen, 48 h (100 = growth as untreated, 0 = no growth, -100 = all killed)
Details in all cases: 10 µM unless noted
HCT-15 colon = system: HCT-15 colon
HT29 colon = system: HT29 colon
SNB-75 CNS = system: SNB-75 CNS
SNB-19 CNS = system: SNB-19 CNS
U251 CNS = system: U251 CNS
PC-3 prostate = system: PC-3 prostate
SK-MEL-5 melanoma = system: SK-MEL-5 melanoma
UACC-62 melanoma = system: UACC-62 melanoma
LOX IMVI melanoma = system: LOX IMVI melanoma
SK-MEL-28 melanoma = system: SK-MEL-28 melanoma

Measured: growth

Oc1ccccc1-c1nc2c3ccccc3c3ccccc3c2o1
inactive: HCT-15 colon 92.1% | HT29 colon 106% | SNB-75 CNS 89.7% | SNB-19 CNS 95.7% | U251 CNS 82% | PC-3 prostate 77.8% | SK-MEL-5 melanoma 98.6% | UACC-62 melanoma 88.4% | LOX IMVI melanoma 90.6% | SK-MEL-28 melanoma 117%

COc1cc2nc3c(=O)n(CCN(C)C)cnn3c(=O)c2cc1OC
inactive: HCT-15 colon 103% | HT29 colon 101% | SNB-75 CNS 76.4% | SNB-19 CNS 105% | U251 CNS 107% | PC-3 prostate 102% | SK-MEL-5 melanoma 98.7% | UACC-62 melanoma 101% | LOX IMVI melanoma 97.9% | SK-MEL-28 melanoma 102%

COc1ccc2nc(-c3ccc(Cl)cc3)cc(C(=O)N3N=C(c4ccc(N)cc4)CC3c3ccccc3)c2c1 (stereo not given)
inactive: HCT-15 colon 26.7% | HT29 colon 19.6% | SNB-75 CNS 44.3% | SNB-19 CNS 49.6% | U251 CNS 50.7% | PC-3 prostate 35.9% | SK-MEL-5 melanoma 39.4% | UACC-62 melanoma 37% | LOX IMVI melanoma 40.4% | SK-MEL-28 melanoma 61.7%

COc1ccc(/C=C(/C(=O)N2CCN(Cc3ccccc3)CC2)c2cc(OC)c(OC)c(OC)c2)cc1O
inactive: HCT-15 colon 59.7% | HT29 colon 95.4% | SNB-75 CNS 49.2% | SNB-19 CNS 64.8% | U251 CNS 66.1% | PC-3 prostate 34.8% | SK-MEL-5 melanoma 33.3% | UACC-62 melanoma 45% | LOX IMVI melanoma 60.2% | SK-MEL-28 melanoma 76.5%

Cc1nc2sc(C(=O)Nc3cccc(Cl)c3C)c(N)c2cc1C(C)O (stereo not given)
inactive: HCT-15 colon 16.4% | SNB-75 CNS 13.9% | SNB-19 CNS 22.4% | U251 CNS 17.7% | PC-3 prostate 13.3% | UACC-62 melanoma 30.7% | LOX IMVI melanoma 29.9% | SK-MEL-28 melanoma 62.1%
active: HT29 colon 1.68% | SK-MEL-5 melanoma 9.62%

c1ccc(-c2n(Cc3ccc4ccccc4n3)cc[n+]2Cc2ccc3ccccc3c2)cc1
inactive: HCT-15 colon 70.5%
active: HT29 colon -9.68% | SNB-75 CNS 3.74% | SNB-19 CNS 9.86% | U251 CNS 8.14% | PC-3 prostate 1.28% | SK-MEL-5 melanoma -95.2% | UACC-62 melanoma -46.2% | LOX IMVI melanoma -25.9% | SK-MEL-28 melanoma 0.22%

CCOC(=O)C1=C(C)n2nc(CC#N)c(C#N)c2NC1c1ccc(CC)cc1 (stereo not given)
inactive: HCT-15 colon 99.6% | HT29 colon 107% | SNB-75 CNS 88.5% | SNB-19 CNS 106% | U251 CNS 101% | PC-3 prostate 90.8% | SK-MEL-5 melanoma 96.6% | UACC-62 melanoma 94.5% | LOX IMVI melanoma 92.7% | SK-MEL-28 melanoma 103%

CCN1CCC[C@H]1c1cc(O)c2c(c1OC)C[C@H]1C[C@H]3[C@H](N)C(=O)C(C(N)=O)=C(O)[C@@]3(O)C(=O)C1=C2O
active: HCT-15 colon 1.67% | HT29 colon -4.51% | SNB-75 CNS -4.69% | SNB-19 CNS -0.511% | U251 CNS -8.89% | PC-3 prostate 3.27% | SK-MEL-5 melanoma -46% | UACC-62 melanoma -19% | LOX IMVI melanoma -45.2% | SK-MEL-28 melanoma -10.6%

OCCNc1nc(NCCO)nc(Nc2ccc(C3=NN(c4ccc(Cl)cc4)C(c4ccc(Cl)cc4)C3)cc2)n1 (stereo not given)
inactive: HCT-15 colon 48.4% | HT29 colon 30.5% | SNB-75 CNS 51.1% | SNB-19 CNS 78.1% | U251 CNS 43% | PC-3 prostate 32.8% | SK-MEL-5 melanoma 78.2% | UACC-62 melanoma 77.9% | LOX IMVI melanoma 28.2% | SK-MEL-28 melanoma 54.4%

COC(=O)CCc1cc(O)c2c(c1)[C@@H](C(=O)OC)[C@H](c1ccc(O)c(O)c1)O2
inactive: HCT-15 colon 50.3% | HT29 colon 95% | SNB-75 CNS 71.2% | SNB-19 CNS 74.9% | U251 CNS 71% | PC-3 prostate 85.5% | SK-MEL-5 melanoma 76.4% | UACC-62 melanoma 66% | LOX IMVI melanoma 63.4% | SK-MEL-28 melanoma 73.8%

COc1ccc2c(c1)Oc1nc(N)c(C#N)c(N)c1C2Sc1ccc(SC)cc1 (stereo not given)
inactive: HT29 colon 17.2% | SNB-75 CNS 34.2% | SNB-19 CNS 58.2% | U251 CNS 13.9% | PC-3 prostate 35.9% | SK-MEL-5 melanoma 40.8% | UACC-62 melanoma 50.7% | SK-MEL-28 melanoma 32.7%
active: HCT-15 colon -10.9% | LOX IMVI melanoma -39.2%

CC(=O)Nc1nc2c(c(N)c1C#N)C(c1cccc(Cl)c1)C1=C(CCCC1=O)N2c1sc2c(c1C#N)CCCC2 (stereo not given)
inactive: HCT-15 colon 30.1% | HT29 colon 29.4% | SNB-75 CNS 81% | SNB-19 CNS 69.7% | U251 CNS 42.3% | PC-3 prostate 20.8% | SK-MEL-5 melanoma 61.5% | UACC-62 melanoma 59.8% | LOX IMVI melanoma 51.5% | SK-MEL-28 melanoma 82.4%
